# According to publication PMC7862700, “An all-to-all approach to the identification of sequence-specific readers for epigenetic DNA modifications on cytosine”:
# Key:
# Assay in all cases: DAPPL (digital affinity profiling via proximity ligation, sequencing); 10 mM Tris-HCl pH 7.5, 50 mM NaCl, 1 mM DTT, 4% glycerol, room temperature, 30 min; GST-TFs on glutathione beads, 16-mer random dsDNA library, 0.1% formaldehyde crosslink after washing; high values mean tight binding
# FLI1 = target: T1, FLI1 (Homo sapiens, UniProt Q01543 1-452); conditions: protein: recombinant; tags: N-terminal GST; dsDNA, one strand shown
# T1 sequence: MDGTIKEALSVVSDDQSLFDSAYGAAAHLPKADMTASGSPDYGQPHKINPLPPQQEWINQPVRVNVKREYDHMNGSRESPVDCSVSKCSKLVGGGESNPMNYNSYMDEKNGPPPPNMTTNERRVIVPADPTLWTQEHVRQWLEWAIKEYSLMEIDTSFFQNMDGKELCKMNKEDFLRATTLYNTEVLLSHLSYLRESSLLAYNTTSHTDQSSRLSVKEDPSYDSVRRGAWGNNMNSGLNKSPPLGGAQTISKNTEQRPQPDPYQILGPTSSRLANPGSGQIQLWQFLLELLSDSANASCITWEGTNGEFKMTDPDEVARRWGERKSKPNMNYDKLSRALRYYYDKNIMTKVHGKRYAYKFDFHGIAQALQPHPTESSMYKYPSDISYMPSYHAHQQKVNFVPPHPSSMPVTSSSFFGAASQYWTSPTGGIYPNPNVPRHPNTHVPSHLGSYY
# In short: (§1)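 A tag-only sample was pooled with DNA-barcoded human transcription factors that had been expressed in yeast as GST fusions and captured on glutathione beads. The pools were incubated for 30 min at room temperature with 200 nmole of a random double-stranded 16-mer DNA library in Tris/NaCl/DTT/glycerol buffer, then washed, crosslinked with 0.1% formaldehyde, proximity-ligated (BsaI/T4 ligase, 1 h, 37 °C), PCR-amplified and sequenced on an Illumina NextSeq500. Binding signal is each hexamer's read frequency for a factor divided by its frequency for the tag-only sample.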
# ELK1 = target: T2, ELK1 (Homo sapiens, UniProt P19419 1-428); conditions: protein: recombinant; tags: N-terminal GST; dsDNA, one strand shown
# T2 sequence: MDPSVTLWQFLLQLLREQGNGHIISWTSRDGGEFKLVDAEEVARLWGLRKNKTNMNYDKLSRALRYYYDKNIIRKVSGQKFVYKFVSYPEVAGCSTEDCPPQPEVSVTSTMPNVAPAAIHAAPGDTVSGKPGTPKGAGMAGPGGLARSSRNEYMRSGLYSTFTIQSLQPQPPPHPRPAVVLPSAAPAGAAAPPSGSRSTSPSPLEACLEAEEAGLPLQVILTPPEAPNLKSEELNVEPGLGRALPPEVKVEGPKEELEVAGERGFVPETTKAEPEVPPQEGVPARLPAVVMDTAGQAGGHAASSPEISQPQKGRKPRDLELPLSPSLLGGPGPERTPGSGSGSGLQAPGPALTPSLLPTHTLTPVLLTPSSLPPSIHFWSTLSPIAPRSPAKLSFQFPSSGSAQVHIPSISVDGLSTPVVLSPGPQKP
# In short: as §1
# GABPA = target: T3, GABPA (Homo sapiens, UniProt Q06546 1-454); conditions: protein: recombinant; tags: N-terminal GST; dsDNA, one strand shown
# T3 sequence: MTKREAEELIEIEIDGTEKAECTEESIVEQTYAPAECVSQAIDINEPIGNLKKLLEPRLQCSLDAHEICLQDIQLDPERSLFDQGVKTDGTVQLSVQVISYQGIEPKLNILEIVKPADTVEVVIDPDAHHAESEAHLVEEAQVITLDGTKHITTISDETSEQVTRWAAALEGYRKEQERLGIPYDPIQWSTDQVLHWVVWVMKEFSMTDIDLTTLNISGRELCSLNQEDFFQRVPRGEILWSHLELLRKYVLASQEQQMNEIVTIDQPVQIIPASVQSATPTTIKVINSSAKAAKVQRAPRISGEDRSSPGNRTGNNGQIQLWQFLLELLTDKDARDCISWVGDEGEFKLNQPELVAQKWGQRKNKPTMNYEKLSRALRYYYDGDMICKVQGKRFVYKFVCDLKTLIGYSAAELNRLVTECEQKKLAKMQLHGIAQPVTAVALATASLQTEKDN
# In short: as §1
# ERG = target: T4, ERG (Homo sapiens, UniProt P11308 1-479); conditions: protein: recombinant; tags: N-terminal GST; dsDNA, one strand shown
# T4 sequence: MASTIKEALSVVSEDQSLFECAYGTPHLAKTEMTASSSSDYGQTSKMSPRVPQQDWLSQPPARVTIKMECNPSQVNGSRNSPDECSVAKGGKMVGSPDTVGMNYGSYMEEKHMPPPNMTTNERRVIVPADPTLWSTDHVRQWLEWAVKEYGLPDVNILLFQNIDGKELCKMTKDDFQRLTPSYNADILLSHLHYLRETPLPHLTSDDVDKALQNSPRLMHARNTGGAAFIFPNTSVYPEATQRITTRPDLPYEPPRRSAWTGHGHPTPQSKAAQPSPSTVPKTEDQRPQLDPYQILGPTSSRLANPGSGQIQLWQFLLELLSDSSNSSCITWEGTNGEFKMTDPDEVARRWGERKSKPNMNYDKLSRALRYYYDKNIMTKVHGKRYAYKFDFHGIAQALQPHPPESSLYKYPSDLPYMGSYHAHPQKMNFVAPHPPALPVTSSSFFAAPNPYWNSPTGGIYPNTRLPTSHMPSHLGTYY
# In short: as §1
# ELF1 = ELF1 (Homo sapiens, UniProt P32519 1-619); conditions: protein: recombinant; tags: N-terminal GST; dsDNA, one strand shown
# In short: as §1
# EHF = target: T5, EHF (Homo sapiens, UniProt Q9NZC4 1-300); conditions: protein: recombinant; tags: N-terminal GST; dsDNA, one strand shown
# T5 sequence: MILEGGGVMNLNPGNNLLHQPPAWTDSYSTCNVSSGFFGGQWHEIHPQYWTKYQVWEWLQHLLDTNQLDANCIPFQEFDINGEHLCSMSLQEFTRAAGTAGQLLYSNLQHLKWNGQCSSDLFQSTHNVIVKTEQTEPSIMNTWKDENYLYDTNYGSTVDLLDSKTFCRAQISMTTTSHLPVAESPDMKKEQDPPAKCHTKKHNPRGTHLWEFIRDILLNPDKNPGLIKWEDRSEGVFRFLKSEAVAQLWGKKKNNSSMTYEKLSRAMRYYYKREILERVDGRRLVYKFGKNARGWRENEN
# In short: as §1
# SPI1 = SPI1 (Homo sapiens, UniProt P17947 1-270); conditions: protein: recombinant; tags: N-terminal GST; dsDNA, one strand shown
# In short: as §1
# SPIB = SPIB (Homo sapiens, UniProt Q01892 1-262); conditions: protein: recombinant; tags: N-terminal GST; dsDNA, one strand shown
# In short: as §1
# ELK3 = target: T6, ELK3 (Homo sapiens, UniProt P41970 1-407); conditions: protein: recombinant; tags: N-terminal GST; dsDNA, one strand shown
# T6 sequence: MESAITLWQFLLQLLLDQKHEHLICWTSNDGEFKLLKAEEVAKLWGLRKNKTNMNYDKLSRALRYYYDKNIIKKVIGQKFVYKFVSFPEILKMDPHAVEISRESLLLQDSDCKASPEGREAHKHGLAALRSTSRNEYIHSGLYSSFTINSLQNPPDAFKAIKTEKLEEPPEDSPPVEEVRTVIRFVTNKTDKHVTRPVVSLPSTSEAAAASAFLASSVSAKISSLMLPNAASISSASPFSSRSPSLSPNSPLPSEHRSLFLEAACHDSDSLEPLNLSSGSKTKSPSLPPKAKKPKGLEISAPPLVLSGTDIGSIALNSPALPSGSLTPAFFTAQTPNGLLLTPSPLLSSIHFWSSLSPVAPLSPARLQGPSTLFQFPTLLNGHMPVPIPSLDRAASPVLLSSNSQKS
# In short: as §1
# FEV = target: T7, FEV (Homo sapiens, UniProt Q99581 1-238); conditions: protein: recombinant; tags: N-terminal GST; dsDNA, one strand shown
# T7 sequence: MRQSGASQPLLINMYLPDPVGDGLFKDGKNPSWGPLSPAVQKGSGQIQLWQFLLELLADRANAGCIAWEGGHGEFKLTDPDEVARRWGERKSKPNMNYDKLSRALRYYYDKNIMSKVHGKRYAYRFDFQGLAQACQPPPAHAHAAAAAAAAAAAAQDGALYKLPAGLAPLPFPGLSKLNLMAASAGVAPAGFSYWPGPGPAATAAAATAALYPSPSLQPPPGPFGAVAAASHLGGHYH
# In short: as §1
# ETV5 = ETV5 (Homo sapiens, UniProt P41161 1-510); conditions: protein: recombinant; tags: N-terminal GST; dsDNA, one strand shown
# In short: as §1
# HSF1 = HSF1 (Homo sapiens, UniProt Q00613 1-529); conditions: protein: recombinant; tags: N-terminal GST; chain copies: 3; dsDNA, one strand shown
# In short: as §1
# SPIC = target: T8, SPIC (Homo sapiens, UniProt Q8N5J4 1-248); conditions: protein: recombinant; tags: N-terminal GST; dsDNA, one strand shown
# T8 sequence: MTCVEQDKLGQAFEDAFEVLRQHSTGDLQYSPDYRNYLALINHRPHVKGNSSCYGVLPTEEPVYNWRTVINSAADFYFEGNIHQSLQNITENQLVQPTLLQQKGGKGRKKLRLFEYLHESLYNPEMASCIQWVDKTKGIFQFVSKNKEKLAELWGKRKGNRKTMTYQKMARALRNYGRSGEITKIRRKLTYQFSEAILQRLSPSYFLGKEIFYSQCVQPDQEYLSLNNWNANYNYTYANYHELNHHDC
# In short: as §1
# ELF4 = ELF4 (Homo sapiens, UniProt Q99607 1-663); conditions: protein: recombinant; tags: N-terminal GST; dsDNA, one strand shown
# In short: as §1
# ELK4 = target: T9, ELK4 (Homo sapiens, UniProt P28324-2 1-405); conditions: protein: recombinant; tags: N-terminal GST; dsDNA, one strand shown
# T9 sequence: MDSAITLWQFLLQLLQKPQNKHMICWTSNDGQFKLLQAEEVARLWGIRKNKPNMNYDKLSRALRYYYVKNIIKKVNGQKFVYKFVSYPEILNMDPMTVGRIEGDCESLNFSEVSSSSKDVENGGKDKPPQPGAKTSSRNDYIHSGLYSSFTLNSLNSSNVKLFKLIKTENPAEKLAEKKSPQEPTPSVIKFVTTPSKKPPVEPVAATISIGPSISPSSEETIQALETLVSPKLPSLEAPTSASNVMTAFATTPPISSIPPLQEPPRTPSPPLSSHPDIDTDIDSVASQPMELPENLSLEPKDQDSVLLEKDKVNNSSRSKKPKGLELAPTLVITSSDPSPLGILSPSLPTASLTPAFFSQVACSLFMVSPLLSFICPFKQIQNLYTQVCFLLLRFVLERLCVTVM
# In short: as §1
# ETV2 = target: T10, ETV2 (Homo sapiens, UniProt O00321 1-342); conditions: protein: recombinant; tags: N-terminal GST; dsDNA, one strand shown
# T10 sequence: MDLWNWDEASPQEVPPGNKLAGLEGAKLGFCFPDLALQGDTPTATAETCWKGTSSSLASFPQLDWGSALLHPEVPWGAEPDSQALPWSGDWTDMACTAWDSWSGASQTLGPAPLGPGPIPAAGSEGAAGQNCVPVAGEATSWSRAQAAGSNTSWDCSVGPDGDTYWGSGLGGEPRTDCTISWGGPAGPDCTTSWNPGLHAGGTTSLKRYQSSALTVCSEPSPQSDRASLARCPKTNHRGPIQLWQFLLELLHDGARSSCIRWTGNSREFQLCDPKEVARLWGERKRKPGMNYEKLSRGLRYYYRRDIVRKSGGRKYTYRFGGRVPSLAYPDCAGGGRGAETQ
# In short: as §1
# ELF3 = target: T11, ELF3 (Homo sapiens, UniProt P78545 1-371); conditions: protein: recombinant; tags: N-terminal GST; dsDNA, one strand shown
# T11 sequence: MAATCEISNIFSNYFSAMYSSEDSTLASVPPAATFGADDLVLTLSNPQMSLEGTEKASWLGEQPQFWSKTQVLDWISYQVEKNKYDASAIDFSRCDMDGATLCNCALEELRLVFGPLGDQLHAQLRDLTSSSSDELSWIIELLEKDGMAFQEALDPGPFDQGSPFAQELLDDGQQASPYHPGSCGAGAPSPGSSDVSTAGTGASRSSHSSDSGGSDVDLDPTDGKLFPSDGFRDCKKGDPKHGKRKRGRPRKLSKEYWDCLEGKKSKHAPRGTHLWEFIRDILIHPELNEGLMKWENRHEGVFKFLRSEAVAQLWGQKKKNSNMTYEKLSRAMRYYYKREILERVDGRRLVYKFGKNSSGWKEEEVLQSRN
# In short: as §1
# CRX = CRX (Homo sapiens, UniProt O43186 1-299); conditions: protein: recombinant; tags: N-terminal GST; dsDNA, one strand shown
# In short: as §1
# ETV1 = ETV1 (Homo sapiens, UniProt P50549 1-477); conditions: protein: recombinant; tags: N-terminal GST; dsDNA, one strand shown
# In short: as §1
# HSF1, sequence (Q00613 whole entry): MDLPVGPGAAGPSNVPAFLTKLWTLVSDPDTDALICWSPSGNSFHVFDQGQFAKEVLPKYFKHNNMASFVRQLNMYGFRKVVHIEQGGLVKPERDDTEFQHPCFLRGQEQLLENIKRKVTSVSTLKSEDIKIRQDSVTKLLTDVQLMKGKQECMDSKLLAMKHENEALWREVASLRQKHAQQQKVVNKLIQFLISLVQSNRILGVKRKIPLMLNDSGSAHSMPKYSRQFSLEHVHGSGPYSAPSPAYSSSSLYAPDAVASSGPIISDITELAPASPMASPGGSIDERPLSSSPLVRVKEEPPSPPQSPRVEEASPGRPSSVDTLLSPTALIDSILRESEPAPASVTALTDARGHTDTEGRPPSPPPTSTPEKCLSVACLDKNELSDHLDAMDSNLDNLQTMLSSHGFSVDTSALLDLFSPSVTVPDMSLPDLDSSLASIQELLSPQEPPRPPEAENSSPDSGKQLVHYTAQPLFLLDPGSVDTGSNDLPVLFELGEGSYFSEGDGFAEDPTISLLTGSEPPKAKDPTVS
# ETV5, sequence (P41161 whole entry): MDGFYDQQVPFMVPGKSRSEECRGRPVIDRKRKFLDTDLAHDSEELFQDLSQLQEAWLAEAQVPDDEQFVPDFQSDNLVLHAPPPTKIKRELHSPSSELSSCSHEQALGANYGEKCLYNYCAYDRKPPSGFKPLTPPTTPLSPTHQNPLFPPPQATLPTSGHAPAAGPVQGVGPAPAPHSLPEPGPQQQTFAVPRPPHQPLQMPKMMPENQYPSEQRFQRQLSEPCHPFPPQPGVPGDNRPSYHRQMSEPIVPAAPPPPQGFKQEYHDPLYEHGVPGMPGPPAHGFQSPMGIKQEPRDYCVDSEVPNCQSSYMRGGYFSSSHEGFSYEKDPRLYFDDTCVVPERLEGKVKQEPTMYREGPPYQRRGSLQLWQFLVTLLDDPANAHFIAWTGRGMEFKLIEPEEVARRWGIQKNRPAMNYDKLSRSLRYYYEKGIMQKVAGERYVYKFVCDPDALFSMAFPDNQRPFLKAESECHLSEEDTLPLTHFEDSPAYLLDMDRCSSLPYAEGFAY
# ELF4, sequence (Q99607 whole entry): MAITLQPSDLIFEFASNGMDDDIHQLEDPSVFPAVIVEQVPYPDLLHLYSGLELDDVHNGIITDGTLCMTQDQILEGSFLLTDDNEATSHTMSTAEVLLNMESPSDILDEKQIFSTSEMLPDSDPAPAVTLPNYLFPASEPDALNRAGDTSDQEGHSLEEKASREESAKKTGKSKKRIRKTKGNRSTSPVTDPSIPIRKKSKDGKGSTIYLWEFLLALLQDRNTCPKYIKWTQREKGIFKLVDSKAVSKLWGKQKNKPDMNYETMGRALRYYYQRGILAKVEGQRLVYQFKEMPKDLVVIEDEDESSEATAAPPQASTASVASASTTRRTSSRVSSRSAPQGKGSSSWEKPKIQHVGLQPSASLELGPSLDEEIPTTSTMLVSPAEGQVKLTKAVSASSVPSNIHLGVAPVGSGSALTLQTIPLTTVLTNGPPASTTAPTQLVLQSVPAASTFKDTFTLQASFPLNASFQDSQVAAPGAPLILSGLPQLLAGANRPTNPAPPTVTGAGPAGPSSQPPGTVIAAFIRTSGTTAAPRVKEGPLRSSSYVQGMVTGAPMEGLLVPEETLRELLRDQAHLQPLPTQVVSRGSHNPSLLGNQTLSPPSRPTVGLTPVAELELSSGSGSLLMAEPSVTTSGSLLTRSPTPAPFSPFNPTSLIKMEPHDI
# ELF1, sequence (P32519 whole entry): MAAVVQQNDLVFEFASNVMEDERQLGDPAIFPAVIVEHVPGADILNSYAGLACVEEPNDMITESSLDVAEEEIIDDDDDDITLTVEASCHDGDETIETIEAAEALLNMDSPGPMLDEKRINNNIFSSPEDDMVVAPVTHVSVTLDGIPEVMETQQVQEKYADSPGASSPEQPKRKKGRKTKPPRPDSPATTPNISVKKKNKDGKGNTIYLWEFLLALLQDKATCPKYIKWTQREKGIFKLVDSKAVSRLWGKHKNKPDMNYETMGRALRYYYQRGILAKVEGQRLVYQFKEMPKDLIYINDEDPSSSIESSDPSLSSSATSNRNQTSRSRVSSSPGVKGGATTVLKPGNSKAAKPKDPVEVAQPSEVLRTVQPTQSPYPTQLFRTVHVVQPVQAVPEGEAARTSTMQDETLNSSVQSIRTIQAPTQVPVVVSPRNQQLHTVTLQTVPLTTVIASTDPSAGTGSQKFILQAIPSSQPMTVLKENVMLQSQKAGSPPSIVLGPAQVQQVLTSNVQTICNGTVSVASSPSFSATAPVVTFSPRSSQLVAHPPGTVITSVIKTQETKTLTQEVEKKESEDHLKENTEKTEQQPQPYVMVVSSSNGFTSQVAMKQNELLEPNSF
# CRX, sequence (O43186 whole entry): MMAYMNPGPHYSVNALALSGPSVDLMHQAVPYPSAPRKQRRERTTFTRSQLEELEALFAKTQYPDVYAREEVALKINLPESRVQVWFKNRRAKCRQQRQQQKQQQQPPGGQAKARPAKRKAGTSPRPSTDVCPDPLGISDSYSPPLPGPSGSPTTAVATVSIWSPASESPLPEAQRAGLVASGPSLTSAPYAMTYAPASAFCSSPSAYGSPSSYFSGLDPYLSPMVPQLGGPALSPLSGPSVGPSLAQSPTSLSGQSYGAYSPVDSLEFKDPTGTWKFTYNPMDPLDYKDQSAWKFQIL
# ETV1, sequence (P50549 whole entry): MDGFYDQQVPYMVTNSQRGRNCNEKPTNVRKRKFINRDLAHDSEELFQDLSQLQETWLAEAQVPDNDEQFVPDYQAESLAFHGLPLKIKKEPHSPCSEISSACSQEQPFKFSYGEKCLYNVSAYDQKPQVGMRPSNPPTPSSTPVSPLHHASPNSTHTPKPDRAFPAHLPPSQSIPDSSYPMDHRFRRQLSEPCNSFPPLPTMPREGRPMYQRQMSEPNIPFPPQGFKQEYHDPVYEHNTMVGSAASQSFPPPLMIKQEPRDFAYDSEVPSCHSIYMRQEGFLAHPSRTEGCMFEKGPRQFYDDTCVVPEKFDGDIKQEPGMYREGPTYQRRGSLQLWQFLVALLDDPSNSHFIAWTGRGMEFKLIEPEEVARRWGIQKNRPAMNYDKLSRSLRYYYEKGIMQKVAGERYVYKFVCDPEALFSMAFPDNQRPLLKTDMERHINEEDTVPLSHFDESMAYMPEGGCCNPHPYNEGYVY
# SPIB, sequence (Q01892 whole entry): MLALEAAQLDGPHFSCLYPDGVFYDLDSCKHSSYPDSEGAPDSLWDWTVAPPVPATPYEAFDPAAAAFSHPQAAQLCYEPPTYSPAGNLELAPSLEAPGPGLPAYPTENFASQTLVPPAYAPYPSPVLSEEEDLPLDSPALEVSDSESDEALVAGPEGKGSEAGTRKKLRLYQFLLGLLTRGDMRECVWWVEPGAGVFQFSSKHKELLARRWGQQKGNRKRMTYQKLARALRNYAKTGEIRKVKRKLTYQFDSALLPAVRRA
sequence,measurement,setting,value
TCCTTA,binding signal,FLI1,"1.6 fold enrichment (6-mer frequency, TF over GST control)"
same,binding signal,ELK1,"1.38 fold enrichment (6-mer frequency, TF over GST control)"
same,binding signal,GABPA,"1.57 fold enrichment (6-mer frequency, TF over GST control)"
same,binding signal,ERG,"1.55 fold enrichment (6-mer frequency, TF over GST control)"
same,binding signal,ELF1,"1.66 fold enrichment (6-mer frequency, TF over GST control)"
same,binding signal,EHF,"1.71 fold enrichment (6-mer frequency, TF over GST control)"
same,binding signal,SPI1,"1.78 fold enrichment (6-mer frequency, TF over GST control)"
same,binding signal,SPIB,"1.7 fold enrichment (6-mer frequency, TF over GST control)"
same,binding signal,ELK3,"1.4 fold enrichment (6-mer frequency, TF over GST control)"
same,binding signal,FEV,"1.48 fold enrichment (6-mer frequency, TF over GST control)"
same,binding signal,ETV5,"1.52 fold enrichment (6-mer frequency, TF over GST control)"
same,binding signal,HSF1,"1.54 fold enrichment (6-mer frequency, TF over GST control)"
same,binding signal,SPIC,"1.66 fold enrichment (6-mer frequency, TF over GST control)"
same,binding signal,ELF4,"1.56 fold enrichment (6-mer frequency, TF over GST control)"
same,binding signal,ELK4,"1.41 fold enrichment (6-mer frequency, TF over GST control)"
same,binding signal,ETV2,"1.59 fold enrichment (6-mer frequency, TF over GST control)"
same,binding signal,ELF3,"1.43 fold enrichment (6-mer frequency, TF over GST control)"
same,binding signal,CRX,"1.83 fold enrichment (6-mer frequency, TF over GST control)"
same,binding signal,ETV1,"1.56 fold enrichment (6-mer frequency, TF over GST control)"
